Measured values from PubChem BioAssay AID1852 (Sanford-Burnham Center for Chemical Genomics, 2009).
The whole screen tested about 2,500 compounds, of which about 1,100 (44%) were called active.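 The calls were made as follows: active = inhibition above 50% at 4 µM in the single-point screen; inactive = inhibition of 50% or less.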 The set was probably picked from earlier hits. The list shows a part of the results.

Assay: TNF-a-driven NF-kB reporter inhibitors, primary screen, selectivity assay for NOD1/NOD2 signaling inhibitor project, cell-based, HEK293T NF-kB-Luc, luminescence (AID 1852)
Conditions: TNF-a induced, 14 h, at 4 µM, active compounds read high

inhibition, active:
CSc1nnc(NC(=O)c2nc(S(=O)(=O)Cc3ccc(C)cc3)ncc2Cl)s1 98.9%
O=C(CN1C(=O)c2ccccc2S1(=O)=O)N1CCc2ccccc21 70.7%
Cc1ccccc1N(Cc1cc(=O)[nH]c2ccccc12)C(=O)CCl 105%
C=CCC1(CC=C)CCCN1C(=O)c1cc(COc2ccc(C)nc2)on1 52.5%
CCN1/C(=C/c2ccc3cc(C)cc(C)c3[n+]2CC)Sc2cc(C)ccc21 79.4%
Oc1ccc(/C=N/Nc2nc(-c3ccccc3F)nc3ccccc23)c(O)c1 68.2%
Cc1cc(C)cc(OCC(=O)OC/C(O)=C(\C#N)c2nc3ccccc3[nH]2)c1 103%
CCN1/C(=C/c2ccc3cccc(C)c3[n+]2CC)Sc2ccccc21 61.9%
COc1ccc(-c2nnc(NC(=O)c3ccc(F)cc3)o2)cc1 102%
CC(NC(=O)OCc1ccccc1)C(=O)Oc1cc2oc(=O)cc(-c3ccccc3)c2cc1Cl (stereo not drawn) 55.2%
COc1ccc(-c2cc(C(F)(F)F)nc(S(C)(=O)=O)n2)cc1 77.6%
CC(C)c1ccc(S(=O)(=O)/N=C2\C=C(NS(=O)(=O)c3ccccc3)C(=O)c3ccccc32)cc1 103%
COc1ccc(-n2c(Cc3cccn3C)nnc2SCC(=O)Nc2cccc(F)c2)cc1 59.1%
O=c1c(Cl)c(Cl)cnn1Cc1nnc(-c2ccccc2Br)o1 108%
O=C(N/N=C/c1c(O)ccc2ccccc12)c1cccnc1 101%
Cc1c(CCC(=O)O)c(=O)oc2cc(OCc3ccccc3Br)ccc12 75.3%
Cc1cc(C)c(C(=O)/C=C/c2ccc(C(C)C)cc2)c(=O)[nH]1 72.7%
COc1ccc2c(c1)-c1c(ssc1=S)C(C)(C)N2 92.8%
O=C(CSc1n[nH]c(-c2ccccn2)n1)Nc1ccc(Cl)cc1 80.1%
COc1ccc(NC(=O)/C(Cl)=C(/Cl)S(=O)Cc2ccccc2)cn1 (stereo not drawn) 104%
CCOc1cccc(-c2c(C(=O)N/N=C(\C)c3ccccn3)nnn2-c2nonc2N)c1 66.7%
C(=N\Nc1nc2ccccc2s1)/c1ccccn1 105%
Cc1ccc(OCC(=O)c2cc(C)n(Cc3ccco3)c2C)c([N+](=O)[O-])n1 65.1%
CCCCCCCCCn1ccc(=N)cc1 76.4%
O=C(OCn1ncc(Br)c(Br)c1=O)c1c(F)cccc1F 82.5%
Cc1ccc2[nH]c3c(N4CCc5ccccc5C4)ncnc3c2c1 83.8%
Nc1ncnc(N2CCc3ccccc32)c1[N+](=O)[O-] 99.8%
Cc1ccc(S(=O)(=O)N2C(=O)/C(=C3\SC(=S)NC3=O)c3ccccc32)cc1 82.3%
N#CC(C#N)=C(Nc1ccc(F)cc1)SCc1cccc(F)c1 81.7%
CCOC(=O)c1c(NC(=S)NCCc2ccccc2)sc2c1CC(C(C)C)OC2 (stereo not drawn) 82.3%
CCN1/C(=C/c2ccc3ccccc3[n+]2CC)C=Cc2ccccc21 67.3%
CC(C)(C)c1ccc(-n2ncc3c2CCCC3NC(=O)C2(C(N)=O)CC2)cc1 (stereo not drawn) 61.3%
Cc1sc(NC(=O)c2ccccc2)c(C(c2ccccn2)N2CCN(CCO)CC2)c1C (stereo not drawn) 51.9%
O=c1c(C(c2ccccc2)c2c(O)sc3ccccc3c2=O)c(O)sc2ccccc12 77.7%
O=C(C1CCC(CNS(=O)(=O)c2cccs2)CC1)N1CCN(c2ccc(Cl)cc2)CC1 (stereo not drawn) 67.1%
CCCN(CC(=O)Nc1ccccc1C)C(=O)CCl 93.3%
C=CC[n+]1c(/C=C2\C=Cc3cc(C)ccc3N2CC)ccc2ccccc21 74.1%

inhibition, inactive:
Cc1ccnn1CCC(=O)N1CCCC(Nc2ccc(F)c(F)c2)C1 (stereo not drawn) 21.6%
O=C(NN=C1c2ccccc2-c2ccccc21)c1cccc(Br)c1 21.6%
Cc1ccc(C2=NN(C(=O)CCl)C(c3cccs3)C2)o1 (stereo not drawn) 43.6%
CCN(c1ccc(C)cc1)S(=O)(=O)c1nnc(NC(=O)c2ccco2)s1 10.4%
CC(C)NC(=O)c1ccc(Sc2ccccc2)c([N+](=O)[O-])c1 16.7%
O=C(CN1CCOCC1)Nc1nc(-c2ccc3c(c2)CCN3S(=O)(=O)c2ccccc2)cs1 -1%
COc1ccc(CCNS(=O)(=O)c2ccc(Br)s2)cc1 35%
CCOC(=O)N1CCN(C(=O)c2ccc([N+](=O)[O-])cc2Cl)CC1 43%
O=C(Nc1ccc(-c2cn3ccsc3n2)cc1)c1ccc(F)c(S(=O)(=O)N2CCOCC2)c1 30.4%
CC(=O)N1c2ccc(S(=O)(=O)N3CCC(C(=O)Nc4cccc(C)n4)CC3)cc2CC1C (stereo not drawn) 40.5%
Cc1ccc(-c2csc(N3CCN(CCCn4c(-c5ccncc5)nc5ccccc54)CC3)n2)cc1 -10.9%
O=C(CCl)Nc1cn(-c2ccccc2)nc1-c1ccccc1 -13.7%
Clc1ccc(Nc2ncnc3ccc(Br)cc23)cc1 49.1%
Cc1ccc(NC(=O)C2CCN(S(=O)(=O)c3ccc4c(c3)NC(=O)C(C)S4)CC2)cc1Cl (stereo not drawn) 39.1%
CCCCN(CC)c1nc(-c2ccncc2)nc2ccccc12 34.7%
COc1ccc(COC(=O)NC2CCN(S(=O)(=O)c3ccc(OC)cc3)CC2)cc1 20.6%
NC(=O)c1ccc(N2CCN(S(=O)(=O)c3ccccc3)CC2)c([N+](=O)[O-])c1 5.1%
CC(=O)Nc1nc(C)c(-c2csc(Nc3cccc([N+](=O)[O-])c3)n2)s1 24.8%
O=c1oc2ccccc2c(Nc2cc3ccccc3cc2O)c1[N+](=O)[O-] -0.3%
CCOC(=O)c1sc(NC(=O)CSc2n[nH]c(-c3ccncc3)n2)c(C#N)c1C 26.6%
O=Cc1[nH]c2ccccc2c1N(C(=O)CCl)c1ccccc1 31.9%
CCS(=O)(=O)c1ccc2oc(SCC(=O)NC3CCCC(C)C3C)nc2c1 (stereo not drawn) 15.3%
CCOC(=O)CSc1n[nH]c(NC(=O)CC)n1 -7.7%
Cc1ccc(Nc2c([N+](=O)[O-])c(=O)oc3ccccc23)cc1C 6.4%
O=[N+]([O-])c1ccc(O)c(Nc2ncnc3ccc(Br)cc23)c1 14.6%
CCN(CC)c1ccc(C(=O)N2CCN(Cc3ccccc3)CC2)cc1 46.5%
Cc1cccc(CN2CCN(C(=O)CCl)CC2)c1 36%
COc1cc(C)c(Br)cc1S(=O)(=O)NCc1ccncc1 30.4%
CCOc1cc(S(=O)(=O)NCc2ccncc2)ccc1Cl 48.8%
CC(=O)O[C@]1(C(C)=O)CC[C@H]2[C@@H]3C=CC4=CC(=O)C=C[C@]4(C)[C@H]3CC[C@@]21C 32.7%
COc1cc(CNc2ccc3[nH]c(=O)[nH]c3c2)ccc1OCc1cccc(C)c1 44.3%
O=C(Nc1nc(-c2ccccn2)cs1)c1ccc(Cl)s1 19.4%
Cc1ccc(CSc2nc(-c3ccccc3)c(C#N)c(=O)[nH]2)cc1 -18%
Cc1cccc(CS(=O)(=O)c2ncc(Cl)c(C(=O)Nc3c(C)cccc3C)n2)c1 46.2%
C=CCC1(CC=C)CCCN1C(=O)c1cc(COc2cncc(Cl)c2)on1 19.5%
COc1ccccc1C(=O)NCc1ccc(-c2nc3ccccc3s2)cc1 14.3%
CCc1nc2ccccc2c(C(=O)OCC(=O)Nc2cccc(S(=O)(=O)N3CCOCC3)c2)c1C -0.6%
Cc1oc(-c2ccccc2Cl)nc1CSc1nc2c(c(=O)[nH]1)CCCC2 19.1%
O=C(/C=C/c1ccc(Cl)cc1Cl)N1CCN(c2ccccc2[N+](=O)[O-])CC1 -38.9%
CC(C)Cc1ccc(C(C)C(=O)Nc2cccnc2)cc1 (stereo not drawn) 22.5%
O=[N+]([O-])c1ccc(/C=N/NC(=S)Nc2ccc(Cl)cc2Cl)s1 31.8%
COc1cc(C(=O)Nc2cccc(-c3nc4cc(C)ccc4o3)c2)cc(OC)c1OC -51.1%
O=C(c1[nH]ncc1-c1ccc(Cl)cc1)C1CO1 (stereo not drawn) 12.8%
S=C(N/N=C/c1ccc2ncccc2c1)Nc1cccnc1 29.3%
COc1ccc(NC(=O)c2cc(N3C(=O)C4C5CCC(C5)C4C3=O)ccc2Cl)c(OC)c1 (stereo not drawn) 30.6%
COc1ccc(-c2cc3nc(CCl)[nH]c(=O)c3s2)cc1 25.2%
CCc1c(C)nc2ccc(Br)cc2c1SCCC#N 43.8%
Cc1ccc(OCc2cc(C(=O)NC3CCCCC3)no2)cn1 46%
CCc1ccc(S(=O)(=O)Nc2ccc(O)c3ccccc23)cc1 36.3%
O=C(NC(=S)N1CCN(c2ccc(F)cc2)CC1)c1cccs1 11.7%
Cc1ccc(S(=O)(=O)NC(CC(C)C)C(=O)N2CC(C)OC(C)C2)cc1 (stereo not drawn) 9.2%
